High-throughput results from PubChem BioAssay.
Hits are enriched below; roughly 2.4% of the tested compounds scored in any of these assays.
aSyn rescue: inhibitors of alpha-synuclein toxicity in yeast. Yeast expressing alpha-synuclein, growth rescue, BacTiter-Glo, 24 h. Potency, µM (doses to about 46.1 µM), hits mostly activators. 370,000 tested, 0.14% active; further: nearly all actives have a fitted effect of over 65% in size
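Screening used galactose-induced yeast with toxic alpha-synuclein levels, exposed to compound for 24 hr at 30 deg C. Cell growth, read with BacTiter-Glo luminescence, gave the measured signal.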
TDP-43 yeast inh: rescues yeast growth from TDP-43 toxicity | TDP-43 expressing yeast growth rescue, BacTiter-Glo, 24 h | Potency, µM (series often up to 46.1 µM), hits mostly activators | 410,000 tested, 1.8% active; further: nearly all actives have a fitted effect of over 50% in size
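Yeast cells expressing TDP-43 under galactose induction are exposed to compounds for 24 hr at 30 deg C. BacTiter-Glo luminescence measures growth, so protective compounds score as activators.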
Abeta rescue: compounds reversing amyloid beta toxicity in yeast; yeast expressing A-beta42, growth rescue, OD600, 48 h; response scale: 0% DMSO, 100% iron-clioquinol control; Potency, µM (series often up to 46.1 µM), most hits filed as activators; 410,000 tested, 0.063% active; AID 1347071; further: nearly all actives have a fitted effect of over 55% in size
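Yeast A-beta toxicity model in growth medium with pinned compounds, 48 h at 30 C; growth read as absorbance at 600 nm. Normalized to FeCl3/clioquinol equimolar mix (positive) and DMSO (negative).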
FUS suppressor: rescues growth of FUS-expressing yeast; S. cerevisiae FUS-expressing, growth rescue, OD600, 24 h; Potency, µM (titrated, usually from 76.6 µM), actives largely listed as activators; 390,000 tested, 0.24% active; AID 1347120; further: nearly all actives have a fitted effect of over 55% in size
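Compound concentration series was pinned onto galactose-induced FUS-expressing yeast seeded at OD 0.005. Plates sat 24hr at 30C; absorbance at 600 nm gave growth. DMSO served as background control.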
A-T KAP1 phos: candidate therapy for ataxia-telangiectasia; Potency, µM (top dose mostly 57.5 µM), most hits filed as activators; F2112 A-T fibroblasts, KAP-1 phosphorylation AlphaLISA; neocarzinostatin DNA damage 30 min before lysis; 320,000 tested, 0.19% active; further: nearly all actives have a fitted effect of over 45% in size
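ATM-like activity read as KAP-1 phosphorylation via AlphaLISA donor/acceptor antibody pairs after lysis and 6 hr at 25C. Cells were ATM-null patient fibroblasts (F2112, hTERT), dosed 60 min, then exposed to the DSB inducer NCS for 30 min.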
Mito fusion yeast: blocks mitochondrial division or promotes mitochondrial fusion; Potency, µM (series often up to 46.1 µM), hits mostly activators; S. cerevisiae fusion-defective mutant growth rescue, CellTiterGlo 48 h; 320,000 tested, 0.23% active; further: nearly all actives have a fitted effect of over 45% in size
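Read-out: ATP-based luminescence (CellTiterGlo, 10 min ambient) reporting growth of fusion-defective ts yeast after 48 hours at 37C on glycerol/ethanol YPEG medium in the presence of compound.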
Numbers stand for hits; . = inactive; ? = inconclusive; / = no result shown; [ ] = remark or other dose. The call rests on the fitted dose curve; in most records, active means well fitted curve in the direction sought with a large enough effect; inconclusive means small, poorly fitted or top-dose-only effect, or another doubt; inactive means no such curve, though single readings can be large; an effect the other way counts as inactive or inconclusive.

SMILES	aSyn rescue	TDP-43 yeast inh	Abeta rescue	FUS suppressor	A-T KAP1 phos	Mito fusion yeast
Cn1c(=O)c2cc(NC(=S)NC3CCCCC3)ccc2n1Cc1ccc(F)cc1	.	.	.	.	/	/
Cc1ccc2c(=O)cc(C(=O)NCc3ccccc3)oc2c1C	.	.	.	.	.	13µM
CC(=O)N/C(=C/c1ccccc1)c1sc2ccccc2[n+]1CCCCI	.	/	/	/	/	/
CC(=O)c1sc(Nc2cccc(C)c2)nc1C	.	7.1µM	.	.	.	.
Cc1cc2cc(C(=O)N3CCc4c([nH]c5ccccc45)C3c3ccccn3)ccc2o1 (stereo not drawn)	?	25µM	.	?	.	?
CCCCCOc1ccc(C(=O)NCC2(c3ccccc3)CCOCC2)cc1	.	.	.	?	.	.
O=C(COc1ccccc1Cl)Nc1cccc(S(=O)(=O)N2CCCC2)c1	.	18µM	.	.	.	.
Cc1c(NC(=O)C2CCCN(S(=O)(=O)c3ccc(Cl)s3)C2)c(=O)n(-c2ccccc2)n1C (stereo not drawn)	/	/	/	.	/	/
N#Cc1c(NCc2ccccc2)ccnc1Cl	.	14.1µM	.	.	/	/
COc1ccc(OC)c(-c2cc(C(=O)NC(C)c3ccccc3)no2)c1 (stereo not drawn)	/	?	.	.	/	/
Cc1onc(-c2c(F)cccc2Cl)c1C(=O)c1ccc(F)cc1	.	13µM	.	.	.	.
CCOC(=O)CCC(=O)Nc1nnc2n1CCS2	.	.	.	.	/	/
Cc1cccc(C)c1OCC(=O)N[C@@H](Cc1ccccc1)[C@@H](O)C[C@H](Cc1ccccc1)NC(=O)[C@H](C(C)C)N1CCCNC1=O	.	/	/	32µM	/	/
COc1nnc(-c2ccc(N3CCCCC3)c(NC(=O)C3CCCCC3)c2)c2ccccc12	.	.	.	/	.	.
COC(=O)[C@]12C[C@H](CC(=O)N3CCCC3)C(=O)N(Cc3ccc(Cl)cc3Cl)C1=C[C@H](C(C)(C)C)O[C@@H]2C	/	/	/	17.8µM	/	/
Cc1ccc(-n2ncc(C(=O)NCc3ccco3)c2C2CCN(C(=O)OC(C)(C)C)CC2)cc1	/	.	.	.	/	/
CCN(CC)C(=O)C[n+]1ccc(C(N)=O)cc1	.	.	.	.	.	.
CN(C)S(=O)(=O)c1cccc(C(=O)N/N=C\c2ccnc3ccccc23)c1	/	/	/	.	/	/
COc1ccc(C)cc1NC(=O)CSc1nnc(-c2n[nH]c3c2CCC3)n1N	/	/	/	.	/	/
Cc1cccc(-c2nc(CCNC(=O)COc3ccccc3)cs2)c1	/	35µM	.	.	/	/
Clc1ccc(-c2nc3c4ccccc4ccn3c2Cc2cccc(Cl)c2)cc1	.	.	.	.	/	/
N/C(=N\OC(=O)C12CC3CC(CC(C3)C1)C2)c1ccncc1	.	12.6µM	.	.	.	.
O=C(c1ccccc1)C(CCC(CN1CCOCC1)C(=O)c1ccccc1)CN1CCOCC1 (stereo not drawn)	.	.	.	.	35µM	.
O=C(COc1ccccc1)Nc1cccc(S(=O)(=O)N2CCCC2)c1	.	.	.	.	.	.
O=C(NC1CCCc2ccccc21)c1cnn2c1NC(=C1CC1)C=C2C(F)F (stereo not drawn)	.	/	/	/	/	/
SMILES	aSyn rescue	TDP-43 yeast inh	Abeta rescue	FUS suppressor	A-T KAP1 phos	Mito fusion yeast
Cc1cc(-c2nc3ccccc3s2)ccc1N	.	18µM	.	/	/	/
COc1ccc2c(c1)[nH]c1c(Cl)ncnc12	?	11µM	.	.	.	.
Fc1ccc(N2CCN(c3ncnc4onc(-c5ccc(Cl)cc5)c34)CC2)cc1	/	17.8µM	.	.	/	/
CCNC(=O)N1c2ccc(OC)cc2C(C)=CC1(C)C	.	13µM	.	.	.	.
S=c1[nH]nc(COc2ccccc2)n1/N=C/c1cccc(Cl)c1Cl	.	?	.	.	.	.
Cc1ccc(/C(N)=N/OC(=O)C23CC4CC(CC(C4)C2)C3)cc1	.	2µM	.	.	.	.
CCCCCCCNC(=O)C1(CC2CC(c3cccc(Br)c3)=NO2)CCN(C(=O)C2(C)CC2)CC1 (stereo not drawn)	.	.	.	?	.	.
Cc1nnc2c3ccccc3nc(Nc3cccc(O)c3)n12	/	35.5µM	.	.	/	/
N#C/C(=C/c1ccc(F)cc1)C(N)=S	.	.	.	.	3.55µM	.
Cc1nc(Nc2ccccc2)sc1-c1ccccc1	.	20µM	.	/	.	.
Cc1cccc(N2CCN(C(=O)c3cccc(N4CCCC4=O)c3)CC2)c1C	.	12.6µM	.	.	.	?
CCOc1ccccc1NC(=O)c1nn(C)c2c1CSc1ccccc1-2	/	?	.	.	/	/
Cc1sc2nc(C3CC3)nc(SCC(=O)N3CCCc4ccccc43)c2c1C	/	/	/	/	.	?
O=C(NCCc1nc2ccccc2n1C/C=C/c1ccccc1)C1CCCCC1	/	/	/	.	/	/
Cc1cc(N/N=C/c2ccc(O)c(C)c2O)nc(-c2ccccc2O)n1	.	10µM	.	.	.	.
COc1ccccc1NS(=O)(=O)c1cccc(C(=O)NN)c1	.	.	.	?	.	.
O=C1CCC[C@H]2C[C@H](NCc3cccc(I)c3)CC[C@]23CCCN13	/	/	/	.	/	/
O=C(COC(=O)/C=C/c1ccc(C(F)(F)F)cc1)NCC1CCCO1 (stereo not drawn)	.	25µM	.	.	.	.
O=C(c1ccco1)N1CCN(C(=O)c2ccc(-c3ccccc3Cl)o2)CC1	.[1.84 µM]	14µM	.	.	.	.
O=C(CN1CCOCC1)N1N=C(c2cccs2)CC1c1cccs1 (stereo not drawn)	.	.	.	.	.	.
CCCCCCSc1ccc([C@H]2N[C@@](C)(C(=O)OC)[C@H]3C(=O)N(C)C(=O)[C@@H]23)cc1	?	?	.	12.6µM	.	.
O=C(COC(=O)/C=C/c1ccc(Cl)cc1)NC1CC1	.	35µM	.	.	.	/
COc1ccc(CCNc2oc(COc3ccccc3F)nc2C#N)cc1	.	?	.	.	.	.
c1ccc(-c2cn(-c3ccccc3)c3ncnc(N4CCCCC4)c23)cc1	.	18µM	.	.	.	.
CCCn1c2ccccc2c2cnn(CC(=O)N3CCC(C(=O)OCC)CC3)c(=O)c21	/	.	.	.	/	/
COc1ccc(S(=O)(=O)N2CCCCC2)cc1NC(=O)c1cccc(S(=O)(=O)N2CCOCC2)c1	.	.	.	/	/	/
CCOC(=O)c1c(-c2ccccc2)oc2ccc(OCC)cc12	.	.	.	.	.	.
CCOc1ccc(-c2nc(C#N)c(NCc3ccc4c(c3)OCO4)o2)cc1	.	.	.	.	.	.
COc1cc2c(NC3CCN(C)CC3)nc(N3CCCCC3)nc2cc1OCCOCCN(C)C	.	/	/	/	/	/
